From PubChem BioAssay
Several values for one entry are separate records, joined by “and”; a condition that tells them apart may be missing. Equal entries are not always repeated. Values without a mark were called inactive. How the calls were made is not given here.

test system: Botulinum neurotoxin type F light chain protease (Clostridium botulinum); assay: Clostridium botulinum type F light chain protease inhibitors, microsphere substrate cleavage, validation (AID 588459); conditions: multiplex microsphere protease substrate cleavage assay, flow cytometry; at 10 µM; stronger effect = higher value

| SMILES | inhibition [%] |
| --- | --- |
| COc1c(C)cc(C(=O)C2CCCN(Cc3ccc(Oc4ncccn4)cc3)C2)cc1C (stereo not given) | -2.8 |
| C[N+]12CCCCC1C(COC(=O)c1ccc3c(c1)OCO3)CCC2 (stereo not given) | 2.1 |
| CCOC(=O)c1ccc(NC(=S)NCCc2ccccc2F)cc1 | 4.9 |
| CN(C)CCC(c1ccccc1)c1ccccn1 (stereo not given) | -2.8 |
| CC(=O)OCC(=O)[C@@]12OC3(CCCC3)O[C@@H]1C[C@H]1[C@@H]3CCC4=CC(=O)C=C[C@]4(C)[C@@]3(F)[C@@H](O)C[C@@]12C | 0.8 |
| COc1ccc(CNCCC2(C(C)C)CCOC(C)(C)C2)cc1 (stereo not given) | 1.9 |
| COc1ccc(OC)c(-c2oc3ccccc3c(=O)c2O)c1 | 0.6 |
| O=C(COc1ccccc1)N1CCN(c2ccccc2)CC1 | -3.8 |
| Cc1nc(C2CC(=O)OC23CCCCC3)cs1 (stereo not given) | 0.3 |
| COc1ccc(NC(=S)NCCc2c[nH]c3ccccc23)cc1 | -0.4 |
| NC[C@H]1O[C@H](O[C@H]2[C@H](O)[C@@H](O[C@H]3O[C@H](CO)[C@@H](O)[C@H](N)[C@H]3O)[C@H](N)C[C@@H]2N)[C@H](N)C[C@@H]1O | 3.4 |
| CSCCC(NC(=O)OC(C)(C)C)C(=O)Oc1ccc2c(=O)c(-c3ccc4c(c3)OCCO4)coc2c1 (stereo not given) | -0.4 |
| COc1ccc(-c2cc(=Nc3ccc(C)cc3)c3ccccc3o2)cc1 | -2.2 |
| CC(=O)O[C@]1(C(C)=O)CC[C@H]2[C@@H]3C=C(Cl)C4=CC(=O)CC[C@]4(C)[C@H]3CC[C@@]21C | -0.5 |
| CC(C)OC(=O)CC1C(=O)NCCN1C(=S)NC(=O)c1cccs1 (stereo not given) | 0.8 |
| CC(C)Oc1ccc(C(CC(=O)O)c2ccc(F)cc2)cc1 (stereo not given) | 5.2 |
| COc1ccc(NC(=O)Nc2ccc(C(C)C)cc2)cc1 | 2.7 |
| CC(=O)C1=C(O)C(=O)N(CC(=O)O)C1c1ccccc1Cl (stereo not given) | -1.5 |
| CC12CN3CC(C)(CN(C1)C3c1ccc([N+](=O)[O-])o1)C2 (stereo not given) | -3.2 |
| CC1(c2ccccc2)CC(C)(C)N2C(=O)C(=O)c3cccc1c32 (stereo not given) | 0.5 |
| CN(C)CCOCCOc1ccc(Cl)cc1Br | 6.4 |
| COc1ccc(CCNC(=S)NC(=O)/C=C/c2ccc(C)cc2)cc1OC | 0.1 |
| COc1ccc(CN2CCCC(C(=O)c3ccc(Cl)cc3)C2)cc1Cn1cccn1 (stereo not given) | 1.9 |
| CC(C[N+](C)(C)C)OC(N)=O (stereo not given) | -0.5 |
| O=C(c1ccc(Cl)cc1)C1CCCN(Cc2ccc(Oc3ncccn3)cc2)C1 (stereo not given) | 2.2 |

target: Botulinum neurotoxin type A (Clostridium botulinum) (UniProt P0DPI0); assay: BoNT/A light chain protease inhibitors, biochemical, multiplex microsphere flow cytometry, validation set (AID 588460); conditions: at 10 µM, stronger effect = higher value
Sequence (P0DPI0 whole entry, looked up): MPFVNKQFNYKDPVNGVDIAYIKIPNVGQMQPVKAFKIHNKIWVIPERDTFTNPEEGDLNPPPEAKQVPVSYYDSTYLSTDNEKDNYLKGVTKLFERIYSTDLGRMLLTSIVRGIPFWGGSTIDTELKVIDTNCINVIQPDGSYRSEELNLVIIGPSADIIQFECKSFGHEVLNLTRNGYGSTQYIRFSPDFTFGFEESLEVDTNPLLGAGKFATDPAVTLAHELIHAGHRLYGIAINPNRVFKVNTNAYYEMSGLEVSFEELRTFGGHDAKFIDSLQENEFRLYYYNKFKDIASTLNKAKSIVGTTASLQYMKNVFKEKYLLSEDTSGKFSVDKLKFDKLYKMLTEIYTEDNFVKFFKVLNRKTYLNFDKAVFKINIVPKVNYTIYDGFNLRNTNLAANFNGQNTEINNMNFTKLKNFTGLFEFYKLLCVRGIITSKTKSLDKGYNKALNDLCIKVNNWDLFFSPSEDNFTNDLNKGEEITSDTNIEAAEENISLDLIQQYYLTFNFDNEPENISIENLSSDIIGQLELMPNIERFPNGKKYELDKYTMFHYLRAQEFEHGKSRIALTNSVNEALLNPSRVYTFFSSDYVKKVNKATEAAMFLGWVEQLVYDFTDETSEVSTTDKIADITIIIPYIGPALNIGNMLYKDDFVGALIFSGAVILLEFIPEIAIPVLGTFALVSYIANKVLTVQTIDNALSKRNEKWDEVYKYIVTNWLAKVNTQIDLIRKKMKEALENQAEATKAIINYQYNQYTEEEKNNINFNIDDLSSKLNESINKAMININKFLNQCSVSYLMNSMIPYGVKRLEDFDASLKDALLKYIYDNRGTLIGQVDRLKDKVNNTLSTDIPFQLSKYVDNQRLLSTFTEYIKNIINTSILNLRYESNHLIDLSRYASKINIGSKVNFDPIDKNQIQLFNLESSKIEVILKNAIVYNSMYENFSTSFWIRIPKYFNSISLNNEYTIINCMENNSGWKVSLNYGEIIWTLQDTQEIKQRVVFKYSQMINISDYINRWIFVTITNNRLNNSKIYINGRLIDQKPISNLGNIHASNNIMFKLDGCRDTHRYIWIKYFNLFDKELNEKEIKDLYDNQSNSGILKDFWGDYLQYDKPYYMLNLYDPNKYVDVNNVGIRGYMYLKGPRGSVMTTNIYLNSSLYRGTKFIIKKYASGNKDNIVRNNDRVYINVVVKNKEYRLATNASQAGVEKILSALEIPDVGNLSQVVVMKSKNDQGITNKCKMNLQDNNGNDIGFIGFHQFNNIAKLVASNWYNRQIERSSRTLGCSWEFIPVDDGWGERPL

| SMILES | inhibition |
| --- | --- |
| O=C(c1ccccc1)N1CCN(C(=O)c2ccccc2)CC1 | -0.7% |
| O=C(O)CCCc1ccccc1 | -2.3% |
| CC(NC(=O)c1cccnc1)C(=O)O (stereo not given) | -0.4% |
| O=C(Nc1cccc(Oc2c(F)c(F)c(F)c(F)c2F)c1)N1C[C@@H]2C[C@@H](C1)c1cccc(=O)n1C2 | 1.4% |
| O=C1CCc2cc(OCCCCc3nnnn3C3CCCCC3)ccc2N1 | -0.9% |
| CC(=O)N1CC2(C)CN(C(C)=O)CC(C)(C1)C2 | -1.6% |
| COc1cc(Cc2cnc(N)nc2N)cc(OC)c1OC | 0% and -0.2% |
| COc1ccc(O)c(C(=O)/C=C/c2cc3ccccc3o2)c1 | 0% |
| Cc1ccccc1C(=O)NCC(=O)O | 2.7% |
| c1ccc(SSc2ccccc2)cc1 | -1.5% |
| O=C(CCN1CCC(c2ccccc2)C1)c1ccc2c(c1)OCCO2 (stereo not given) | -0.2% |
| CCc1ccc(CN(C)Cc2nc(Cc3ccccc3)no2)nc1 | 0.5% |
| CCCCCCCCCC(=O)OCC(O)CO (stereo not given) | -2% |
| CC(=O)N1CCN(c2ccc(OC[C@H]3CO[C@](Cn4ccnc4)(c4ccc(Cl)cc4Cl)O3)cc2)CC1 | -1.1% |
| C[C@H]1O[C@@H](O[C@H]2[C@@H](O)C[C@H](O[C@H]3[C@@H](O)C[C@H](O[C@H]4CC[C@@]5(C)[C@H](CC[C@@H]6[C@@H]5C[C@@H](O)[C@]5(C)[C@@H](C7=CC(=O)OC7)CC[C@]65O)C4)O[C@@H]3C)O[C@@H]2C)C[C@H](O)[C@@H]1O | -0.7% |
| COc1c(C)cc(C(=O)C2CCCN(Cc3ccc(Oc4ncccn4)cc3)C2)cc1C (stereo not given) | -1.2% |
| C[N+]12CCCCC1C(COC(=O)c1ccc3c(c1)OCO3)CCC2 (stereo not given) | 0.2% |
| CCOC(=O)c1ccc(NC(=S)NCCc2ccccc2F)cc1 | 2.4% |
| CN(C)CCC(c1ccccc1)c1ccccn1 (stereo not given) | -0.2% |
| CC(=O)OCC(=O)[C@@]12OC3(CCCC3)O[C@@H]1C[C@H]1[C@@H]3CCC4=CC(=O)C=C[C@]4(C)[C@@]3(F)[C@@H](O)C[C@@]12C | -0.9% |

| SMILES | inhibition |
| --- | --- |
| COc1ccc(CNCCC2(C(C)C)CCOC(C)(C)C2)cc1 (stereo not given) | 0.8% |
| COc1ccc(OC)c(-c2oc3ccccc3c(=O)c2O)c1 | 1.3% |
| O=C(COc1ccccc1)N1CCN(c2ccccc2)CC1 | 0% |
| Cc1nc(C2CC(=O)OC23CCCCC3)cs1 (stereo not given) | -0.7% |
| COc1ccc(NC(=S)NCCc2c[nH]c3ccccc23)cc1 | -0.9% |
| NC[C@H]1O[C@H](O[C@H]2[C@H](O)[C@@H](O[C@H]3O[C@H](CO)[C@@H](O)[C@H](N)[C@H]3O)[C@H](N)C[C@@H]2N)[C@H](N)C[C@@H]1O | -1.1% |
| CSCCC(NC(=O)OC(C)(C)C)C(=O)Oc1ccc2c(=O)c(-c3ccc4c(c3)OCCO4)coc2c1 (stereo not given) | -0.4% |
| COc1ccc(-c2cc(=Nc3ccc(C)cc3)c3ccccc3o2)cc1 | -0.6% |
| CC(=O)O[C@]1(C(C)=O)CC[C@H]2[C@@H]3C=C(Cl)C4=CC(=O)CC[C@]4(C)[C@H]3CC[C@@]21C | -3.3% |
| CC(C)OC(=O)CC1C(=O)NCCN1C(=S)NC(=O)c1cccs1 (stereo not given) | -1.7% |
| CC(C)Oc1ccc(C(CC(=O)O)c2ccc(F)cc2)cc1 (stereo not given) | 2% |
| COc1ccc(NC(=O)Nc2ccc(C(C)C)cc2)cc1 | 1.5% |
| CC(=O)C1=C(O)C(=O)N(CC(=O)O)C1c1ccccc1Cl (stereo not given) | -0.5% |
| CC12CN3CC(C)(CN(C1)C3c1ccc([N+](=O)[O-])o1)C2 (stereo not given) | -1.4% |
| CC1(c2ccccc2)CC(C)(C)N2C(=O)C(=O)c3cccc1c32 (stereo not given) | 1.2% |
| CN(C)CCOCCOc1ccc(Cl)cc1Br | 1% |
| COc1ccc(CCNC(=S)NC(=O)/C=C/c2ccc(C)cc2)cc1OC | -1.3% |
| COc1ccc(CN2CCCC(C(=O)c3ccc(Cl)cc3)C2)cc1Cn1cccn1 (stereo not given) | -0.6% |
| CC(C[N+](C)(C)C)OC(N)=O (stereo not given) | -0.4% |
| O=C(c1ccc(Cl)cc1)C1CCCN(Cc2ccc(Oc3ncccn3)cc2)C1 (stereo not given) | -1.2% |
